SMN2 splice up – increases expression of the SMN2 splice variant | HEK293 SMN2-luciferase splicing reporter, luminescence, 30-36 h | AID 1458 | hit rate 2.8% among 210,000 | Potency, µM (doses to about 46.1 µM), actives largely listed as activators; further: nearly all actives have a fitted effect of over 55% in size
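qHTS luciferase splicing reporter: luminescence rises when SMN2 exon 7 is included in transfected HEK293 cells. Compound exposure lasted 30-36 h at 37C, with 4.5 mM final sodium butyrate as control, followed by a ONE-Glo read.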
ELG1 genotox – inducers of genotoxicity in HEK293T ELG1-luciferase cells | HEK293T ELG1-luciferase reporter, luminescence, 16 h | Potency, µM (series often up to 46 µM), most hits filed as activators | hit rate 1.3% among 330,000; further: nearly all actives have a fitted effect of over 60% in size
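Reporter readout depends on ELG1 protein level, which increases with genetic stress. After 16 hr compound exposure at 37 °C, luciferase activity was quantified using ONE-Glo.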
FLuc modulator – counter-screen for miR-21 project: firefly luciferase inhibitors or activators | P08659 | purified FLuc, Km substrates, luminescence inhibition | Potency, µM (titrated, usually from 57.5 µM), actives largely listed as inhibitors | hit rate 6.9% among 360,000 | AID 588342; further: nearly all actives have a fitted effect of over 55% in size
Target sequence (P08659 whole entry, looked up): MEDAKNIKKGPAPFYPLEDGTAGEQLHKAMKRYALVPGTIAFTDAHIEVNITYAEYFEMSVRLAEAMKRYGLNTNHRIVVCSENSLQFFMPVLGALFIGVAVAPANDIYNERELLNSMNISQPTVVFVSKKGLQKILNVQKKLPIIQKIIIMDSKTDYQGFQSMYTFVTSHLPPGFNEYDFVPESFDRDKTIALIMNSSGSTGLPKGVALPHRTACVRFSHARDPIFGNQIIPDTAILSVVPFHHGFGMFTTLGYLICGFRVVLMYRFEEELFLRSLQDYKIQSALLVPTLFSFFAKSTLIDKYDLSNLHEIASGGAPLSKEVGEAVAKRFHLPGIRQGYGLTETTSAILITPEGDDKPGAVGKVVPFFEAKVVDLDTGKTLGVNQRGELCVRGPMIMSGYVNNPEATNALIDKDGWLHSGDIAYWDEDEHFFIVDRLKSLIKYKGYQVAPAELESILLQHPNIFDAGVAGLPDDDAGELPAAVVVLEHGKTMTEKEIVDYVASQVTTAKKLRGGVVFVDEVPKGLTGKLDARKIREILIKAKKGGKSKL
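Purified P. pyralis luciferase (10nM final) with 10uM D-luciferin and 10uM ATP (Km levels) in 50mM Tris acetate pH 7.5, 10mM Mg acetate, 0.01% Tween-20, 0.05% BSA; qHTS 6-point titration, ~60 µM downward; luminescence read.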
NPC1 prom act – NPC1 promoter activation. Huh7 NPC1 promoter luciferase reporter, 24 h. Potency, µM (titrated, usually from 9.22 µM), actives largely listed as activators. hit rate 2.4% among 320,000; further: nearly all actives have a fitted effect of over 60% in size
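Stably transfected Huh7 (NPC1 promoter→luciferase), 1500 cells/well in Opti-MEM + 10% FBS, 2 h settle, then compound 24 h at 37 °C. Luminescence after 10 min with Amplite reagent.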
Rab9 prom act – activators of Rab9 promoter; hit rate 2.8% among 320,000; Potency, µM (highest dose often 9.22 µM), actives largely listed as activators; Huh7 Rab9 promoter-luciferase reporter, luminescence, 24 h; AID 485297; further: nearly all actives have a fitted effect of over 60% in size
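Luminescence read-out: Huh7 cells stably expressing Rab9-luciferase, treated 24 h with compound at 37 °C, then lysed with luciferase reagent for 10 min at ambient before reading.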
Numbers stand for hits; . = inactive; ? = inconclusive; / = no result shown; [ ] = remark or other dose. Most compounds without a hit are left out; they make up all but 7.4% or so of the library. The call rests on the fitted dose curve; in most records, active means well fitted curve in the direction sought with a large enough effect; inconclusive means small, poorly fitted or top-dose-only effect, or another doubt; inactive means no such curve, though single readings can be large; an effect the other way counts as inactive or inconclusive.

SMILES	SMN2 splice up	ELG1 genotox	FLuc modulator	NPC1 prom act	Rab9 prom act
COCCNc1nc(N)c([N+](=O)[O-])c(NCc2ccccc2)n1	/	.	.	.	.
Cc1cc(/C=C2\SC(=O)N(CC(=O)Nc3ccccc3F)C2=O)c(C)n1C	.	.	.	.	.
Clc1ccccc1Nc1nc2ccccc2o1	/	?	1.69µM	?	0.794µM
COC(=O)N[C@@H](c1cccc(F)c1)C(C(C)=O)C(=O)OC (stereo partly specified)	.	/	/	/	/
CCNC(=O)c1sc2cc(C)ccc2c1Cl	.	?	10.7µM	?	3.16µM
COc1ccc(NC(=O)c2cc(-c3ccco3)on2)cc1	?	.	?	.	.
COc1ccccc1NC(=S)NC1CCCCCC1	/	.	?	.	.
N#CCCn1c(=O)c(-c2ccccc2)nc2cnc(Oc3cccc(Cl)c3)nc21	.	/	/	/	/
Cc1ccc(-c2csc(NC(=O)c3ccc(F)cc3)c2C(=O)O)cc1	/	.	12µM	?	3.98µM
CCNC(=S)NNC(=O)c1cc(CC(C)C)nc2ccccc12	.	.	?	.	.
CC(=C\c1ccccc1)/C=C1/SC(=S)N(CCCC(=O)O)C1=O	/	.	27µM	.	.
C=CCOc1ccc(Br)cc1CNCCCN1CCOCC1	.	.	.	.	.
CCCc1ccc(-c2cc(C(=O)NN3CCOCC3)c3ccccc3n2)cc1	?	.	1.7µM	?	?
CCOC(=O)Cc1cnc(NC(=O)CSc2nc(C)c(CC)c(=O)[nH]2)s1	.	.	?	.	.
Cc1ccc(/C=N/NC(=O)c2cc(C)oc2C)cc1	/	?	4.3µM	.	.
Cc1ccc(CSc2nnc(SCC(=O)N/N=C/c3c(C)nn(-c4ccccc4)c3C)s2)cc1	.	.	4.26µM	?	?
COc1ccc2nc(/N=C\N(C)C)sc2c1	.	.	23.9µM	.	?
COc1ccc(N/C=C\C(=O)c2ccc3c(c2)OCO3)cc1OC	.	?	1.7µM	.	.
COc1ccc(C(=O)C2CCCN(Cc3cccn3-c3ccc(Cl)cn3)C2)c(OC)c1 (stereo unspecified)	.	.	.	.	.
CCSc1nnc(NC(=O)c2cc3c(s2)CCCC3)s1	?	.	?	2.51µM	1.58µM
COc1ccc(NC(=O)NC(=O)c2ccccc2)cc1	/	?	?	1µM	0.708µM
Cc1ccc(CNC(=O)c2sc3nc(-c4ccccc4)cn3c2C)cc1	/	/	.	/	/
COc1ccc(CCC(=O)N2CCc3ccccc32)cc1	.	?	9.53µM	?	?
COc1ccc(C(C#N)N2N=C(C)CC2c2ccccc2)cc1 (stereo unspecified)	/	.	.	.	.
O=C(NCCCn1ccnc1)c1cc(-c2cccs2)on1	.	?	?	?	3.2µM
SMILES	SMN2 splice up	ELG1 genotox	FLuc modulator	NPC1 prom act	Rab9 prom act
C/C=C/c1ccc(OC(C)=O)c(OC)c1	.	.	.	.	.
O=C(/C=C/c1ccc2c(c1)OCO2)Nc1nc(-c2ccc(F)cc2)cs1	.	.	?	.	.
Cc1cc(C)cc(OCC(=O)Nc2ccc(-c3nc4ccccc4o3)cc2)c1	6.3µM	/	.	/	/
O=C(O)c1ccc(-c2ccccc2)[nH]1	.	.	.	.	.
O=C(CNC(=O)c1ccccc1)OCc1cc(=O)n2nc(C3CC3)sc2n1	/	/	.	/	/
COc1ccc(OCc2nc3ccccc3n2C(C)c2ccccc2)cc1 (stereo unspecified)	.	/	?	/	/
Cc1c(O)ccc(C(=O)COc2ccccc2F)c1O	.	?	21µM	.	.
COc1ccc(C)cc1-n1nnnc1SCc1nc2ccccc2s1	.	.	11µM	?	?
CCCCC(=O)Nc1cccc(C(=O)Nc2ccccc2C(=O)O)c1	/	.	16.9µM	.	.
COc1cccc(C2=NOC(C(=O)N3CCOCC3)C2)c1 (stereo unspecified)	.	?	19µM	3.55µM	?
CC(C)c1ccc(OCC(=O)NNC(=O)c2cnccn2)cc1	/	.	.	.	.
COc1ccc(NC(=O)COC(=O)c2c3c(nc4ccccc24)CCCC3)cc1Cl	.	.	10.7µM	.	.
c1ccc2c(c1)Cn1nnnc1-2	.	.	.	.	.
Nc1c(-c2ccc(Cl)cc2)cnc2c(-c3ccc(F)cc3)cnn12	/	7.3µM	1.5µM	0.56µM	0.5µM
COC(=O)C1C(=O)c2c([nH]c(C(=O)OC3CCCC3)c2C)CC1C (stereo unspecified)	14µM	/	2.4µM	/	/

Screening data deposited in PubChem BioAssay by National Center for Advancing Translational Sciences (NCATS).
